Tg IFNy HTS: blocks Toxoplasma gondii growth in the presence of IFN-gamma; Toxoplasma gondii growth in IFN-gamma-treated host cells; stronger effect = lower value; activity change, negative = inhibition, % (no concentration beside the values); hit rate 3.8% among 69,000; AID 1259416; in the data active means activity change below about -70%, passing the limit was not always enough;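 further: host cells are HeLa cells infected with Toxoplasma gondii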
Numbers stand for hits; – = inactive; ! = a repeat was not active. This is one part of a sample in which hits are shown more often than they occur.

SMILES	Tg IFNy HTS
Cn1nnc2c1C(COCc1ccccn1)CN(C(=O)c1cccs1)C2 (configuration not stated)	–
O=C(NCCc1csc(-c2ccc(C(F)(F)F)cc2)n1)C(=O)Nc1ccccc1[N+](=O)[O-]	–
COc1ccc(CNC(=O)c2nc3c(s2)CCN(C(=O)CC(C)C)CC3)cc1	–
CCCS(=O)(=O)N1CC[C@@H]2C(=O)N(c3ccsc3)CCO[C@@H]2C1	–
CC1CCCCN1S(=O)(=O)c1ccc2c(c1)CCC(=O)N2CC(=O)Nc1ccc2c(c1)OCCO2 (configuration not stated)	–
COC(=O)c1ccc(Cl)cc1NC(=O)N1CCC2(CC1)Nc1cc(OC)ccc1-n1cccc12	–
CCCCOc1ccc(C(=O)NCCc2csc(-c3ccc(F)cc3)n2)cc1	–
Cc1cc(N2CCC3(CCCO3)CC2)c2ccccc2n1	–
CCC(C)N(Cc1nc(C)ccc1O)C1CCCC1 (configuration not stated)	–
CC1(C)CC2(CCCN(Cc3nc4c(c(=O)[nH]3)C3(CCCCC3)Cc3ccccc3-4)C2)CCO1 (configuration not stated)	-85
CC1=CC(C)(C)N(CN2C(=O)c3ccccc3C2=O)c2ccc(C)cc21	–
Cc1nccn1CC1(O)CCN(C(=O)C(Cc2ccc(F)cc2)c2ccccc2)CC1 (configuration not stated)	–
Cc1cc(C)n(Cc2nc(-c3ccc(NC(=O)c4ccccc4)cc3)oc2C)n1	–
CCOc1ccc(-c2nc(Cn3nnc(C(=O)Nc4cc(C)ccc4C)c3C)c(C)o2)cc1	–
Cc1nc(-c2ccc(F)cc2)sc1CCNC(=O)c1ccccc1	–
COCC1CN(Cc2ccc3c(c2)OCO3)Cc2ncn(C)c21 (configuration not stated)	–
CC(C)(C(=O)NCC(F)(F)C(F)(F)F)C(=O)N[C@@H]1C(=O)Nc2ccccc2-c2ccccc21	-89
O=C(OCc1ccc(Cl)cc1Cl)c1ccc2ccccc2n1	–
COc1ccc(S(=O)(=O)Nc2ccc3c(c2)C(=O)N([C@@H](C)CO)C[C@H](C)[C@H](CN(C)S(=O)(=O)c2ccc(Cl)cc2)OCCCC[C@@H](C)O3)cc1	-112
CO[C@H]1/C=C\C=C(/C)C(=O)NC2=CC(=O)C(NCCN(C)C)=C(C[C@@H](C)C[C@H](OC)[C@H](O)[C@@H](C)/C=C(\C)[C@@H]1OC(N)=O)C2=O	-82!
COc1ccccc1C1(O)CCCN(CC(O)c2ccc(C)cc2)C1 (configuration not stated)	–
C#C[C@]1(O)CCC2C3CCc4cc(O)ccc4C3CC[C@@]21C (some centres not stated)	-77.4
Cc1cc2n(n1)CCCN(C(=O)CC1COCCN1)C2 (configuration not stated)	–
COc1cccc(-c2nc3c(s2)CN(C(=O)Nc2ccc(Br)cc2)CC3)c1	–
CCOc1ccc(C2c3[nH]c4ccccc4c3CCN2C(=O)c2snnc2C)cc1 (configuration not stated)	–
SMILES	Tg IFNy HTS
Cc1ccc(CNCC2COCc3c(C)nnn3C2)cc1 (configuration not stated)	–
C#C[C@]1(O)CCC2C3CCC4=CC(=O)CCC4C3C(=C)CC21CC (some centres not stated)	–
C[C@]12CC[C@H](O)CC1=CCC1C2CC[C@]2(C)C(n3cnc4ccccc43)=CCC12 (some centres not stated)	–
COCCN1C[C@@H]2CCN(c3ncc(F)cn3)CC[C@H]2S1(=O)=O	–
O=C(NCc1cccnc1)c1ccccc1C(=O)Nc1sc2ccccc2c1Cl	-94
CCCCOCC(=O)N1Cc2cnc(CC)nc2C1	–
CCn1c(CN[C@@H]2CCCN(C(C)=O)[C@H]2c2ccc(C)s2)nc2ccccc21	–
CCCS(=O)(=O)c1ccc2nc(NC(=O)OC)[nH]c2c1	–
COc1ccc(S(=O)(=O)Nc2ccc3c(c2)C(=O)N([C@H](C)CO)C[C@H](C)[C@H](CN(C)S(=O)(=O)c2ccc(Cl)cc2)OCCCC[C@H](C)O3)cc1	-82
CCO[C@H]1CN(C(=O)N2CCCC2)[C@H]2CCCO[C@@H]12	-96
Cc1cc(NC(=O)N2CCC3(CC2)CC(=O)c2ccccc2O3)ccc1Br	-75
COC1C=COC2(C)Oc3c(C)c(O)c4c(c3C2=O)C2(C=C(NC(=O)/C(C)=C\C=C/C(C)C(O)C(C)C(O)C(C)C(OC(C)=O)C1C)C4=O)OCC(=O)O2 (configuration not stated)	–
CCN1CCn2c(C)cnc2C12CCN(C(=O)c1ccco1)CC2	–
Cc1cccc(-n2ccc(-c3cnccn3)n2)c1	–
CO[C@H]1CN(C)C(=O)c2cc(NC(=O)C3CCOCC3)ccc2OC[C@H](C)NC[C@H]1C	–
Cc1ccccc1-n1nc(C)c2c1CC(C)(C)CC2=O	–
COc1cccc(S(=O)(=O)N(C)C[C@@H]2OCc3ccccc3-c3c(n(C)c4ccccc34)C(=O)N([C@@H](C)CO)C[C@@H]2C)c1	–
COc1ccc(C(=O)/C=C2/c3ccccc3CC(C)(C)N2C)cc1	–
COc1ccc(-c2nc3c(s2)CN(S(=O)(=O)c2ccccc2C)CC3)cc1	-115
COc1ccccc1CCNC(=O)CC(=O)Nc1ccc(F)c(Cl)c1	–
Cc1nc2n(c(=O)c1CCN1CCC(c3noc4cc(F)ccc34)CC1)CCCC2O (configuration not stated)	–
O=C(c1cnccn1)N1CCC2(CCCc3ccccc32)CC1	–
CCCCCCCCNC(C)C(O)c1ccc(SC(C)C)cc1 (configuration not stated)	-78!
CC(=O)N1CC(=O)N(c2ccccc2)CC12CCN(Cc1nccs1)C2 (configuration not stated)	–
C[C@H](CO)N1C[C@H](C)[C@@H](CN(C)S(=O)(=O)c2cccs2)Oc2ccc(NC(=O)CCCCCC(=O)Nc3ccccc3N)cc2CC1=O	–
SMILES	Tg IFNy HTS
COc1ccc(-c2nc(CNS(=O)(=O)c3ccc(C(C)C)cc3)c(C)o2)cc1	-75
Clc1cccc(CSc2nc(NCCc3ccccc3)c3ccccc3n2)c1	–
Cn1cc(CN2CCCC2CCNS(C)(=O)=O)cn1 (configuration not stated)	–
CC(C)(C#N)c1ccc(N2C(=O)OCc3cnc4ccc(-c5cnc6ccccc6c5)cc4c32)cc1	-85
COc1ccnc(N2C[C@H]3CC=CC[C@H]3C2)n1	–
O=C1c2ccccc2-c2nc3ncnn3c(-c3ccc(Cl)cc3)c21	–
COc1ccc(-c2nc(C)c(CCNS(=O)(=O)c3ccc4ccccc4c3)s2)cc1OC	–
COC(=O)C(Cc1csc2ccc(Cl)cc12)NC(=O)c1ccc(C(F)(F)F)cc1 (configuration not stated)	–
Nc1c(C(=O)Nc2nnc(-c3ccccc3)s2)sc2nc3c(cc12)CCC3	–
COc1cccc(-c2nc(Cn3nnc(C(=O)Nc4cccc(C)c4C)c3C)c(C)o2)c1OC	–
CCC(c1ccc(F)cc1)n1cc(C(=O)Nc2ccc3c(c2)N(C)C(=O)CO3)nn1 (configuration not stated)	–
c1ccc(C(c2ccccc2)c2nc(CSc3nnnn3-c3ccccc3)no2)cc1	–
CCOc1ccc(-c2nc(Cn3nnc(C(=O)Nc4cc(OC)ccc4OC)c3C)c(C)o2)cc1	–
CC(C)c1ccc(CN2CCC(CNC(=O)C3(N)CCC3)C2)cc1 (configuration not stated)	–
CCOc1ccc(-c2nc3c(s2)CN(S(=O)(=O)Cc2ccccc2)CC3)cc1	–
Cc1c(C#N)sc(-c2ncn[nH]2)c1C	–
CC(c1n[nH]c(=O)[nH]1)n1ccnc1-c1ccnn1-c1ccccc1 (configuration not stated)	–
Cc1ccsc1-c1cn(C(CO)Cc2ccc(Cl)cc2)nn1 (configuration not stated)	–
Cc1ccc(Oc2ccc(C#N)c(C#N)c2)c(-n2nc3ccccc3n2)c1	–
CC(C)N(Cc1ccccc1)S(=O)(=O)c1cccs1	–
OCCC1CN(Cc2ccc(O)c(Cl)c2)CCN1Cc1ccc(F)c(F)c1 (configuration not stated)	–
COc1ccc(S(=O)(=O)N2CCN(S(=O)(=O)c3cc4c5c(c3)CCN5C(=O)CC4)CC2)cc1	–
CCCN1C(=O)CCc2cc(NC(=O)c3ccc(C)cc3)ccc21	–
Nc1ncnc2nc[nH]c12	–
O=C(C1CCN(Cc2cc3ccccc3n2Cc2cccc(F)c2)CC1)N1CCCC1	–
CCOc1ccc(NC(=O)C(=O)NCCc2sc(-c3ccc(F)cc3)nc2C)cc1	–
CCOC(=O)c1c(NC(=S)NC(=O)c2ccccc2)sc(C)c1C	-73.4
C=CCc1cc(C(=O)N2CC[C@H](O)[C@@H](O)C2)ccc1OC	–
